GoLoco inh red = inhibitors of human Gai1-RGS12 GoLoco interaction (red fluorophore); P63096; Gai1:RGS12 GoLoco peptide FP, rhodamine, 10 min; Potency, µM (highest dose often 61.6 µM), usual class: inhibitors; 230,000 tested, 0.44% active; AID 880; active means well fitted inhibition curve with a large enough effect, not every such curve was filed as active; inactive means no such curve, though single readings can be large or run the other way; further: nearly all actives have a fitted effect of over 30% in size
ALDH1A1 inh = blocks purified human ALDH1A1 activity. P00352. Purified ALDH1A1, NADH fluorescence, propionaldehyde substrate. Potency, µM (series often up to 75.3 µM), most hits filed as inhibitors. 220,000 tested, 7.3% active; active means well fitted inhibition curve with a large enough effect, not every such curve was filed as active; inconclusive means small, poorly fitted or top-dose-only effect, or another doubt; inactive means no such curve, though single readings can be large or run the other way
Target sequence (P00352 whole entry, looked up): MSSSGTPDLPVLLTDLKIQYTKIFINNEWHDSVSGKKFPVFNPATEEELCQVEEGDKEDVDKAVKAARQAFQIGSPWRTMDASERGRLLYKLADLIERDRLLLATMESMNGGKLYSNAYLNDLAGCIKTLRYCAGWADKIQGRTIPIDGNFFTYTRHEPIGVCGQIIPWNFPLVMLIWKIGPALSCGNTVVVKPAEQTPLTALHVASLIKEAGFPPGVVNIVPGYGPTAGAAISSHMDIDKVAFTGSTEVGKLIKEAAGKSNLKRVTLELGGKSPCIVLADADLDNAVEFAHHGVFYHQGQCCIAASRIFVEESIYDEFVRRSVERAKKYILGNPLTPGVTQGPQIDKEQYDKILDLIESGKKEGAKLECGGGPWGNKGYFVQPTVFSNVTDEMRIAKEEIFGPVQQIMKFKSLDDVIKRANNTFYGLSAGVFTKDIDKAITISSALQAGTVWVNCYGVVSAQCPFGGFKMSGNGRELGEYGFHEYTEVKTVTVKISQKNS
NPSR antag = blocks cAMP signaling of the human neuropeptide S receptor; Q6W5P4; CHO-NPSR cells, cAMP TR-FRET, antagonist mode; Potency, µM (highest dose often 38.3 µM), usual class: inhibitors; 220,000 tested, 1% active; AID 1461; further: nearly all actives have a fitted effect of over 50% in size
JMJD2E inh = blocks human JMJD2E demethylase activity. B2RXH2. JMJD2E catalytic domain, FDH-coupled NADH fluorescence (FDH is formaldehyde dehydrogenase). Potency, µM (doses to about 57.1 µM), usual class: inhibitors. 230,000 tested, 1.6% active; active means well fitted inhibition curve with a large enough effect, not every such curve was filed as active; inconclusive means small, poorly fitted or top-dose-only effect, or another doubt; inactive means no such curve, though single readings can be large or run the other way; further: nearly all actives have a fitted effect of over 50% in size
Coupling enz = inhibits coupling enzyme system, counter-screen for aldolase hits; coupling enzyme system counterscreen, AmpLite Red fluorescence; activity change, negative = inhibition, % at 58.2 µM, hits read low; 290,000 tested, 0.67% active; in the data active means activity change below about -30%
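Coupling enzymes only (glyceraldehyde-3-phosphate) + compound, at 57.5 uM final, 10 min RT; add substrate/coupling/AmpLite Red mix, 20 min RT; fluorescence ex 525/em 598 nm. Actives flag coupling-system interference.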
Sfp inh = inhibitors of Bacillus subtilis Sfp phosphopantetheinyl transferase; Biochemical Sfp PPTase activity, qHTS; Potency, µM, most hits filed as inhibitors; 310,000 tested, 3.5% active;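 further: the enzyme is Sfp with the accession as filed and its product quenches rhodamine fluorescence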
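With Hepes-Na pH 7.6 buffer containing 10 mM MgCl2, Sfp (15 nM) modified BHQ-2-YbbR (12.5 uM) using rhodamine-CoA (5 uM). Two reads 30 minutes apart at 525/598 nm yielded each well's rate.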
Sfp inh conf = Sfp phosphopantetheinyl transferase inhibition, confirmation; shares compounds with Sfp inh; Sfp PPTase enzymatic assay, qHTS titration; Potency, µM (doses to about 114 µM), most hits filed as inhibitors; 380 tested, 79% active; AID 2701
Sfp gel assay = Inhibits B. subtilis Sfp phosphopantetheinylation; purified Sfp, gel-based phosphopantetheinylation read-out; shares compounds with Sfp inh; Potency, µM, most hits filed as inhibitors; 210 tested, 20% active;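 active means potency below 100 µM; inconclusive means dose-dependent response but potency above 100 µM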;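 further: potency is an IC50 for inhibitors of Sfp transfer activity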
Hits are given with their value; ! = repeats disagree. Compounds with a hit are over-represented: about 8.5% of the library has one in this group of screens. Unless noted, the call rests on the fitted dose curve; in most records, active means well fitted curve in the direction sought with a large enough effect; inconclusive means small, poorly fitted or top-dose-only effect, or another doubt; inactive means no such curve, though single readings can be large; an effect the other way counts as inactive or inconclusive.

Screening CCc1nc2sc(C(C)=O)c(N)c2c2c1CCCC2 returned GoLoco inh red inactive, NPSR antag inactive, JMJD2E inh inconclusive, Coupling enz inactive and Sfp inh inactive.
Screening c1ccc(-c2ccc(-c3nc(-c4ccccn4)no3)cc2)cc1 returned GoLoco inh red inactive, ALDH1A1 inh inconclusive, NPSR antag inactive, JMJD2E inh inconclusive, Coupling enz inactive, Sfp inh 40µM, Sfp inh conf 53µM and Sfp gel assay inactive.
Cc1cc(NC(=O)COc2ccccc2)ccc1Cl was read as Coupling enz inactive and Sfp inh inactive.
Screening CCCCC(=O)Nc1nc(C)c(-c2csc(Nc3cc(OC)ccc3OC)n2)s1 returned GoLoco inh red inactive, ALDH1A1 inh inactive, NPSR antag inactive, JMJD2E inh inconclusive, Coupling enz inactive and Sfp inh inactive.
Cc1ccc(C(=O)CSc2nnc3c4ccccc4nc(Cc4ccccc4)n23)cc1 was read as GoLoco inh red inactive, ALDH1A1 inh inconclusive, NPSR antag inactive, JMJD2E inh inactive, Coupling enz inactive, Sfp inh 8.9µM, Sfp inh conf inconclusive and Sfp gel assay inactive.
Screening O=C(CC(Nc1ccc(Cl)cc1)C(=O)O)c1ccccc1 (configuration not stated) returned GoLoco inh red inactive, ALDH1A1 inh inactive, NPSR antag inactive, JMJD2E inh inactive, Coupling enz inactive, Sfp inh 7.1µM, Sfp inh conf inconclusive and Sfp gel assay inconclusive.
For CN(C)S(=O)(=O)c1ccc(NC(=S)NC(=O)C2CCC2)cc1 the results were Coupling enz inactive and Sfp inh inactive.
Screening Brc1ccc(C2=Nn3cnnc3SC2)cc1 returned Coupling enz inactive and Sfp inh inactive.
For CCC12CN3CC(CC)(CN(C1)C3c1ccc([N+](=O)[O-])o1)C2=O (configuration not stated) the results were GoLoco inh red inactive, ALDH1A1 inh inconclusive, NPSR antag inactive, JMJD2E inh inactive, Coupling enz inactive and Sfp inh inactive.
Nc1nc(NCC2CCC(CNS(=O)(=O)c3cccc4ccccc34)CC2)nc2ccccc12 (configuration not stated) was read as GoLoco inh red inactive, ALDH1A1 inh inconclusive, Coupling enz inactive, Sfp inh 28µM, Sfp inh conf 47µM and Sfp gel assay 56µM.
COc1ccc(OC)c(S(=O)(=O)N2CCN(c3ccccc3OC)CC2)c1 was read as Coupling enz inactive and Sfp inh inactive.
Screening COc1ccccc1NS(=O)(=O)c1cc(NC(=O)c2sccc2C)ccc1N1CCCC1 returned GoLoco inh red inactive, ALDH1A1 inh 10µM, NPSR antag inactive, JMJD2E inh inconclusive, Coupling enz inactive, Sfp inh 2.8µM and Sfp inh conf 17µM.
For O=C(O)CCc1ccc(-c2cccs2)o1 the results were GoLoco inh red inactive, ALDH1A1 inh 1µM, NPSR antag inactive, JMJD2E inh inconclusive, Coupling enz inactive, Sfp inh 2.8µM and Sfp inh conf 6.6µM.
Screening Cc1cccc(N2CCC(N3CCN(C4CCCCC4)C(CCO)C3)CC2)c1C (configuration not stated) returned GoLoco inh red inactive, ALDH1A1 inh 3.5µM, NPSR antag inactive, JMJD2E inh inconclusive, Coupling enz inactive, Sfp inh 10µM, Sfp inh conf inactive and Sfp gel assay inactive.
For O=C(CCOc1ccccc1)Nc1ccccc1F the results were Coupling enz inactive and Sfp inh inactive.
For COc1ccc(CCNC(=O)CSc2ccc3ccccc3c2)cc1OC the results were ALDH1A1 inh inactive, NPSR antag inactive, JMJD2E inh inactive, Coupling enz inactive and Sfp inh inactive.
Screening O=C(CC(SCc1ccco1)c1ccc(O)cc1)c1cccs1 (configuration not stated) returned GoLoco inh red inactive, ALDH1A1 inh 13µM, NPSR antag inactive, JMJD2E inh inactive, Coupling enz inactive, Sfp inh 56µM, Sfp inh conf 7.4µM and Sfp gel assay inactive.
For CCc1ccc2oc(-c3ccc(OC)cc3)cc(=Nc3cccc(C(=O)O)c3)c2c1 the results were GoLoco inh red inactive, ALDH1A1 inh inconclusive, NPSR antag inactive, JMJD2E inh inconclusive, Coupling enz inactive and Sfp inh inconclusive.
Screening CN(C(=O)COC(=O)c1ccccc1SCC(=O)NC1CCCCCCC1)C1CCS(=O)(=O)C1 (configuration not stated) returned GoLoco inh red inactive, ALDH1A1 inh inconclusive, NPSR antag inactive, JMJD2E inh inactive, Coupling enz inactive and Sfp inh inactive.
Cc1ccc(-c2nc(N)sc2CC(=O)OCC(=O)N2C(C)CCCC2C)cc1 (configuration not stated) was read as GoLoco inh red inactive, ALDH1A1 inh inactive, NPSR antag inactive, JMJD2E inh inactive, Coupling enz inactive, Sfp inh 18µM, Sfp inh conf 37µM and Sfp gel assay inactive.
CC(C)C[C@@H](CC(=O)N[C@H](CC(=O)N[C@@H]1CCNC[C@H]1C(=O)N[C@H](CC(=O)N[C@@H](CCC(=O)O)CC(=O)O)Cc1ccccc1)C(C)C)NC(=O)[C@@H]1CCCC[C@H]1N was read as GoLoco inh red inactive, ALDH1A1 inh inactive, JMJD2E inh inactive, Coupling enz inactive and Sfp inh inactive.
For CO/N=C(/C(=O)N[C@@H]1C(=O)N2C(C(=O)O)=C(CSc3cnns3)CS[C@H]12)c1csc(N)n1 the results were Sfp inh 40µM, Sfp inh conf 53µM and Sfp gel assay 56µM.
Screening Nc1cc(-c2ccncc2)c[nH]c1=O returned GoLoco inh red inactive, ALDH1A1 inh 11µM, NPSR antag inactive, JMJD2E inh 1.1µM, Coupling enz -73, Sfp inh 6.3µM!, Sfp inh conf 13µM and Sfp gel assay inconclusive.
For Cc1ccc(-c2nc3ccccc3[nH]2)cc1NC(=O)c1ccc2c(c1)OCO2 the results were GoLoco inh red inactive, ALDH1A1 inh inactive, NPSR antag inactive, JMJD2E inh inactive, Coupling enz inactive and Sfp inh inactive.
Cc1cc(C(F)(F)F)nn1Cc1ccc(C(=O)NCc2ccco2)o1 was read as GoLoco inh red inactive, ALDH1A1 inh 18µM, NPSR antag inactive, JMJD2E inh inactive, Coupling enz inactive, Sfp inh 0.89µM and Sfp inh conf 47µM.
Screening COc1ccc(-c2noc(CSc3nc4sc(C)c(C)c4c(=O)n3-c3ccccc3)n2)cc1 returned GoLoco inh red inactive, ALDH1A1 inh inactive, NPSR antag inactive, JMJD2E inh inactive, Coupling enz inactive, Sfp inh 4µM, Sfp inh conf 4.7µM and Sfp gel assay inactive.
